What is called inhibition is the drop in the measured response relative to a control, in per cent.

About 1,300 (0.41%) of roughly 320,000 compounds were called active. Roughly 3% stayed inconclusive and do not appear here. No rule for the calls is given here. Not all results are given here. Results with a measured potency or affinity are listed apart.

The assay in a line: growth inhibition of non-replicating M. tuberculosis (AID 488890).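 Also: plate controls were DMSO cells for no effect and high antibiotic wells for full effect.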 Particulars: Mycobacterium tuberculosis non-replicating, at 25 µM, stronger effect = higher value.
`CCOc1ccc2oc(C(=O)OCC(=O)NC3CCCC3)c(C)c2c1`: the inhibition is 9.82%.
Turning to `O=C(c1ccc2c(c1)CCN2S(=O)(=O)c1ccccc1)N1CCN(c2ccc(F)cc2)CC1`, the inhibition was found to be 18.7%.
Take `NC(=O)c1sc2nc(N3CCOCC3)c3c(c2c1N)CCCC3`: the inhibition worked out at 3.31%.
For the compound `CCN(CC)CCOC(=O)C(Cc1ccco1)Cc1cccc2ccccc12` (centres undefined), the inhibition stood at 12.1%.
The result for `COc1ccc2c(c1OC)C(=O)OC2Nc1nc(-c2cc3ccccc3oc2=O)cs1` (centres undefined) reads 2.83%.
Consider `COc1cc(S(=O)(=O)N2CCOCC2)cc(C(=O)OCC(=O)NC2CCCCC2)c1OC`, for which the inhibition is -1.4%.
On to `O=C(/C=C/c1cc([N+](=O)[O-])ccc1OC(F)F)Nc1cccc(OC(F)F)c1`, for which the inhibition is 0.25%.
To `COCCn1c(=NC(=O)CSCC(=O)N2CCOCC2)sc2ccccc21` belongs -8.23%.
Consider `Cn1cccc1C(=O)OCC(=O)Nc1cccc(S(=O)(=O)N2CCOCC2)c1`, for which the inhibition is -0.69%.
Take `COC(=O)C1=C(c2ccc(OC)c(OC)c2)C[C@@H]2CC[C@H]1N2C(=O)NCc1cc(C)oc1C(F)(F)F`: the inhibition was -13.9%.
The result for `Oc1cccc(Nc2nc(-c3ccccc3Cl)nc3ccccc23)c1` reads 1.57%; that for `O=C(COC(=O)c1cc2ccccc2o1)c1ccccc1`, 51.9%; that for `CC(=O)Nc1cccc(NC(=O)c2cc3ccccc3o2)c1`, 32.4%.
To `Cc1ccnc(NC(=O)c2oc3ccccc3c2C)c1` belongs 20.3%; to `O=C(O)c1ccc(NC(=O)c2cc3ccccc3o2)cc1`, 19.5%.
To `O=C(Nc1ccc(NC(=O)c2cc3ccccc3o2)cc1)c1ccco1` belongs 2.59%; to `CC(C)C(=O)Nc1cccc(NC(=O)c2cc3ccccc3o2)c1`, 2.48%.
`O=C(Nc1ccccc1)c1ccc(OC(=O)c2cc3ccccc3o2)cc1`: the inhibition was 45.2%.
To `Cc1ccc(C)c(NC(=O)c2cc3ccccc3o2)c1` belongs 75.5%.
Regarding `O=C(CSCc1cnn(-c2ccccc2)c1-n1cccc1)N1CCN(Cc2ccccc2)CC1`, the inhibition turned out to be 2.12%.
In the case of `C=CC[C@@H](CC(=O)N[C@H](CO)Cc1ccccc1)C(=O)N[C@@H](COC(=O)[C@@H](CC=C)CC(=O)OC(C)(C)C)Cc1c[nH]c2ccccc12`, the inhibition came out at 61%.
As to `CCN(Cc1ccccc1)C(=O)CSc1nc(C)cc(=O)[nH]1`, the inhibition worked out at 10.7%.
To `Nc1c(C(=O)Nc2cccc(F)c2)nnn1-c1cccc(C(F)(F)F)c1` belongs -17.3%.
To `COc1cc(C[C@@H]2C(=O)OC[C@H]2Cc2ccc(OC)c(OC)c2)ccc1O` belongs -6.61%.
To `O=S(=O)(NCC(c1ccco1)N1CCCCC1)c1ccccc1C(F)(F)F` (centres undefined) belongs 5.94%; to `Cc1ccc(C(=O)N(C)CCOc2ccccc2)cc1S(=O)(=O)N1CCCCC1`, 14.5%; to `O=C(NC1CCCCC1)C(c1cccs1)N(CCCN1CCOCC1)C(=O)c1ccc(-c2ccccc2)[nH]1` (centres undefined), 44.4%.
With `CC(=O)c1ccc(NC(=O)c2cc3ccccc3o2)cc1`, the inhibition was found to be 76.8%.
The result for `COc1ccc(NC(=O)c2cc3ccccc3o2)cc1OC` reads 53.8%.

The values are drawn from PubChem BioAssay AID488890 (Southern Research Specialized Biocontainment Screening …, 2010).
